gsp agonist: qHTS for Agonist of gsp, the Etiologic Mutation Responsible for Fibrous Dysplasia/McCune-Albright Syndrome: qHTS; Potency, µM (highest dose often 76.9 µM), for the others: top-dose activation (cAMP increase), most hits filed as activators; AID 624287, 2012; 340,000 tested, 0.13% active; gsp mutant cells, cAMP HTRF, 30 min; active = well fitted activation curve with a large enough effect; inconclusive = small, poorly fitted or top-dose-only effect, or another doubt; inactive = no such curve, though single readings can be large or run the other way; cell line not stated here;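 also: phosphodiesterase inhibitor Ro 20-1724 added with compounds to block cAMP breakdown; potency is read from the fitted curve at half-maximal effect; nearly all actives have a fitted effect of over 60% in size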
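Cells stably selected in G418 were plated at 2000/well, grown 16-24 hr, then given compounds in DMSO with the PDE inhibitor […] (300 uM solution added) for 30 min at 37C; cAMP was read by HTRF.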
RXFP1 ag: qHTS Assay for Agonists of the Relaxin Receptor RXFP1. Potency, µM (top dose mostly 57.5 µM), without a hit: at the top dose activation, most hits filed as activators. AID 2676, 2010. Relaxin receptor 1 (Homo sapiens), Q9HBX9. HEK293T-RXFP1 cAMP TR-FRET, 30 min; response scale: percent of porcine relaxin response, buffer zero. 370,000 tested, 0.3% active; active = well fitted activation curve with a large enough effect; inconclusive = small, poorly fitted or top-dose-only effect; also: potency is read from the fitted curve at half-maximal effect; % is scaled to controls: 0 for no effect and ±100 for the full control effect; nearly all actives have a fitted effect of over 60% in size
Target sequence (Q9HBX9 whole entry, looked up): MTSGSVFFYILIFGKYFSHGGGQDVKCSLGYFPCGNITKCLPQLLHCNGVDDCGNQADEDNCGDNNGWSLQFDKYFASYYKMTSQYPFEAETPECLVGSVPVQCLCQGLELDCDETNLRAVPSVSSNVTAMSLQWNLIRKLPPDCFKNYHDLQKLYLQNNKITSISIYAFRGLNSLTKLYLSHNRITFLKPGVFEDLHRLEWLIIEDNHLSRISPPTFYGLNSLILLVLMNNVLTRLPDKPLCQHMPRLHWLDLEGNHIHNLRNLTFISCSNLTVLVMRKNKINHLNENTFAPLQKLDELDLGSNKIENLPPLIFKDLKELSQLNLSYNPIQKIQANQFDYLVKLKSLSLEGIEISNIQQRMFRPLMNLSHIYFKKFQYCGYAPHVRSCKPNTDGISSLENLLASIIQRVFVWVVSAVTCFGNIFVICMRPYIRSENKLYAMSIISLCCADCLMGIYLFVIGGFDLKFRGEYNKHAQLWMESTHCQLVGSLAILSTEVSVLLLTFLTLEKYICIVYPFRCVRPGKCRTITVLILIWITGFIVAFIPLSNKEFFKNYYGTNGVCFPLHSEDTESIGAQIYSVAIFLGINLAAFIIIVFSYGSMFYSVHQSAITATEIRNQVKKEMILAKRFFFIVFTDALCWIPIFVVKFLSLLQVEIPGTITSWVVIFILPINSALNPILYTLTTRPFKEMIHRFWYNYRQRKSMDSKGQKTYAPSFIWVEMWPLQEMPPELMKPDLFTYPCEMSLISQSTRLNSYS
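cAMP rise read by TR-FRET after 30 min, 37C compound exposure (up to 58 uM) in RXFP1-transfected HEK293 cells with Ro 20174 present. EC50 from Hill-equation fits, with 29 nM porcine relaxin as 100% and buffer as basal.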
RXFP1 antag: qHTS Assay for Antagonists of the Relaxin Receptor RXFP1; Relaxin receptor 1 (Homo sapiens), Q9HBX9; HEK293-RXFP1, relaxin-stimulated cAMP HTRF, 30 min; hits give low values; activity change, negative = inhibition, % at 57.5 µM; 350,000 tested, 0.59% active; AID 1259400, 2018;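 active = activity change of -60% or lower, but not beyond a set lower limit; inconclusive = change between -60% and -40%, or beyond the set limit; inactive = change above -40%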; also: % is scaled to controls: 0 for no effect and ±100 for the full control effect
gsp antag: qHTS for Antagonists of gsp, the Etiologic Mutation Responsible for Fibrous Dysplasia/McCune-Albright Syndrome: qHTS; gsp-mutant cells, cAMP HTRF, 30 min; Potency, µM (titrated, usually from 76.9 µM), without a hit: at the top dose activity change, negative = inhibition, most hits filed as inhibitors; 340,000 tested, 0.4% active; calls by dose curve; cell line not stated here;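 also: intracellular cAMP measured with PDE inhibitor Ro 20-1724 present during compound exposure; potency is read from the fitted curve at half-maximal effect; % is scaled to controls: 0 for no effect and ±100 for the full control effect; nearly all actives have a fitted effect of over 65% in size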
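G418-selected cells were plated in DMEM/10% FBS for 16-24 h at 37C, then treated with compounds plus the PDE inhibitor […] (300 uM solution added) for 30 min at 37C. Intracellular cAMP was measured by HTRF after 30 min lysis at room temperature.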
The depositor's hits bear a star; u = inconclusive; x = no result shown; [ ] = another dose, or the depositor's remark. Sampled rows, rich in hits. Any-hit rate of the full collection: about 0.9%.

SMILES | gsp agonist | RXFP1 ag | RXFP1 antag | gsp antag
O=C1NC(=O)N(Cc2ccc(F)cc2)C(=O)/C1=C\C=C\c1ccco1 | 27% | 1% | -70* | 6%
O=C(Nc1ccc(Oc2ccc(Cl)cc2)c(Cl)c1)c1cc(I)cc(I)c1O | x | 2% | -92* | u
CCOC(=O)c1ccc(-[n+]2c(-c3ccccc3)cc(-c3ccccc3)cc2-c2ccccc2)cc1 | x | -1% | x | -7%
CCC1(CCC(C)C)C(=O)NC(=O)NC1=O | x | x | 6 | x
COC(=O)C1=C(C(=O)OC)C2OC1c1cc3ccccc3cc12 | u | x | -120* | -4%
Cc1cc2c(C(F)(F)F)cc(=O)oc2c2c1NCCC2 | 16µM* | 4% | 1 | 1%
Sc1ccccc1Cl | x | x | -6 | x
CC1Sc2c(C(=O)O)c(=O)c3cc(F)c(N4CCNCC4)cc3n21 (stereo unspecified) | x | x | -3 | x
Cc1ccc(-c2cc(-c3ccccc3)cc(-c3ccccc3)[n+]2-c2ccccc2)cc1 | x | 2% | x | 50µM*
Cc1ccc(-c2cc(-c3ccc(C)cc3)[n+](-c3ccccc3)c(-c3ccc(C)cc3)c2)cc1 | x | 0% | x | -23%
ClCc1cccc(Cl)c1 | x | x | -7 | x
C[n+]1c(-c2ccccc2)cc(-c2ccc(Cl)cc2)cc1-c1ccccc1 | 32% | 3% | -88* | -4%
COC(=O)C1=C(c2ccc3ccccc3c2)C[C@@H]2CC[C@H]1N2C | u | -1% | x | 5%
O=C(O)CNC1c2ccccc2CSc2ccccc21 (stereo unspecified) | 10% | x | -63* | -11%
COc1ccc(CNCCc2c(C)[nH]c3ccc(OC(F)(F)F)cc23)c(OC)c1 | u | 0% | -83* | -1%
O=C(O)c1ccc(/C=C/c2nc3ccccc3c(=O)n2-c2ccc(Br)cc2)cc1 | -31% | 0% | -4 | 14µM*
CC(C)c1ccc(N2C(=O)NC(=O)/C(=C/C=C/c3ccco3)C2=O)cc1 | 7% | 0% | -80* | -7%
CCCN(CCC)c1c([N+](=O)[O-])cc(S(N)(=O)=O)cc1[N+](=O)[O-] | x | x | -73* | x
CN(C)c1ccc(-[n+]2c(-c3ccccc3)cc(-c3ccccc3)cc2-c2ccccc2)cc1 | u | 8% | -105* | -24%
COc1ccc(-n2c(O)c(/C=C3\C=Nc4ccc(Br)cc43)c(=O)[nH]c2=O)c(OC)c1 | u | -3% | -71* | -18%
CN1C2CCC(C)(C)C1CC(OC(=O)C(O)(c1cccs1)c1cccs1)C2 (stereo unspecified) | x | x | 6 | x
O=C1NC(=O)N(Cc2ccccc2)C(=O)/C1=C\c1ccco1 | 19%[15.4 µM] | 2% | -20 | -16%
CCON=C(CC)C1=C(O)CC(c2c(C)cc(C)cc2C)CC1=O (stereo unspecified) | x | x | -34 | x
c1ccc(-c2cc(-c3ccccc3)[n+](-c3ccccc3)c(-c3ccccc3)c2)cc1 | -5%[15.4 µM] | 7% | u | 50µM*
O=c1cc(C(F)(F)F)c2cc3c4c(c2o1)CCCN4CCC3 | 10µM* | 9% | 5 | 2%
SMILES | gsp agonist | RXFP1 ag | RXFP1 antag | gsp antag
C[n+]1c(-c2ccccc2)c2cc(N)ccc2c2ccc(N)cc21 | x | 8% | x | 35µM*
O=c1c2ccccc2nc(/C=C/c2ccccc2)n1-c1ccc(O)cc1 | -5% | 1% | -12 | -22%
Cc1ccc(N2C(=O)NC(=O)/C(=C/C=C/c3ccco3)C2=O)cc1 | 14% | 1% | -62* | -9%
C[C@]12CC[C@H]3[C@@H](CCC4=CC(=O)CC[C@@]43C)[C@@H]1CC[C@@H]2C(=O)O | x | x | -27 | x
C#CCN(C[C@@H]1[C@@H](OC(=O)Nc2c(C)noc2C)[C@@H](OC(=O)Nc2c(C)noc2C)Cn2c(=O)n(CCCCCC)c(=O)n21)S(=O)(=O)c1ccc(C)cc1 | -34% | x | 2 | x
Cc1ccccc1C1=NCC(=O)N(CC(=O)N2CCCCC2)c2sc(C)c(C)c21 | -29% | 1% | -6 | 7.1µM*
CCc1cc2c(s1)N(CC(=O)OC)C(=O)CN=C2c1ccccc1OC | 0% | 0% | -3 | -6%
COc1ccc2[nH]c(C)c(CCNCc3cc(OC)c(OC)c(OC)c3)c2c1 | 24%[15.4 µM] | -4% | -3 | -32%
COc1ccc(OC)c(/C=N/OC(=O)Nc2ccc(Cl)cc2)c1 | -51% | 0% | 4 | -4%
Nc1ccc2ccc3cccc[n+]3c2c1 | u | u | 4 | 1%
C[C@@H]1CN([C@@H](C)CO)C(=O)c2c(c3ccccc3n2C)-c2ccccc2CO[C@H]1CN(C)S(=O)(=O)c1ccc(C#N)cc1 | -51% | x | 13 | x
O=C(c1ccc(Cl)cc1)C1CCCN(Cc2ccc3c(c2)OCCO3)C1 (stereo unspecified) | -5%[15.4 µM] | 0% | -73* | 7%
CCC(=O)C(CCN(C)C)(c1ccccc1)c1ccccc1 | x | x | 9 | x
CCc1ccc(N2C(=O)NC(=O)/C(=C\C=C\c3ccco3)C2=O)cc1 | 0% | 1% | -27 | -13%
CCC(=O)O[C@H]1CC[C@H]2[C@@H]3CCC4=CC(=O)CC[C@]4(C)[C@H]3CC[C@]12C | x | x | -68* | -13%
O=C(c1ccc2c(c1)OCO2)C1CCCN(Cc2ccc(F)c(F)c2)C1 (stereo unspecified) | -8% | 1% | -22 | -11%
C#CC(O)(C=CCl)CC (stereo unspecified) | x | x | -8 | x
Cc1[nH]n(-c2ccccc2)c(=O)c1C(c1ccc([N+](=O)[O-])cc1)c1c(C)[nH]n(-c2ccccc2)c1=O | u | 0% | -11 | 25µM*

Screening data (PubChem)
